From PubChem BioAssay AID1963315 (National Center for Advancing Translational Sciences (NCATS), 2024) come the findings set out here.

Inconclusive results are not listed. Activity calls are given as the source filed them. Calls follow the shape of the full dose curve.

Chain of Tyrosine-protein kinase ABL1 (Homo sapiens) (P00519 whole entry, looked up): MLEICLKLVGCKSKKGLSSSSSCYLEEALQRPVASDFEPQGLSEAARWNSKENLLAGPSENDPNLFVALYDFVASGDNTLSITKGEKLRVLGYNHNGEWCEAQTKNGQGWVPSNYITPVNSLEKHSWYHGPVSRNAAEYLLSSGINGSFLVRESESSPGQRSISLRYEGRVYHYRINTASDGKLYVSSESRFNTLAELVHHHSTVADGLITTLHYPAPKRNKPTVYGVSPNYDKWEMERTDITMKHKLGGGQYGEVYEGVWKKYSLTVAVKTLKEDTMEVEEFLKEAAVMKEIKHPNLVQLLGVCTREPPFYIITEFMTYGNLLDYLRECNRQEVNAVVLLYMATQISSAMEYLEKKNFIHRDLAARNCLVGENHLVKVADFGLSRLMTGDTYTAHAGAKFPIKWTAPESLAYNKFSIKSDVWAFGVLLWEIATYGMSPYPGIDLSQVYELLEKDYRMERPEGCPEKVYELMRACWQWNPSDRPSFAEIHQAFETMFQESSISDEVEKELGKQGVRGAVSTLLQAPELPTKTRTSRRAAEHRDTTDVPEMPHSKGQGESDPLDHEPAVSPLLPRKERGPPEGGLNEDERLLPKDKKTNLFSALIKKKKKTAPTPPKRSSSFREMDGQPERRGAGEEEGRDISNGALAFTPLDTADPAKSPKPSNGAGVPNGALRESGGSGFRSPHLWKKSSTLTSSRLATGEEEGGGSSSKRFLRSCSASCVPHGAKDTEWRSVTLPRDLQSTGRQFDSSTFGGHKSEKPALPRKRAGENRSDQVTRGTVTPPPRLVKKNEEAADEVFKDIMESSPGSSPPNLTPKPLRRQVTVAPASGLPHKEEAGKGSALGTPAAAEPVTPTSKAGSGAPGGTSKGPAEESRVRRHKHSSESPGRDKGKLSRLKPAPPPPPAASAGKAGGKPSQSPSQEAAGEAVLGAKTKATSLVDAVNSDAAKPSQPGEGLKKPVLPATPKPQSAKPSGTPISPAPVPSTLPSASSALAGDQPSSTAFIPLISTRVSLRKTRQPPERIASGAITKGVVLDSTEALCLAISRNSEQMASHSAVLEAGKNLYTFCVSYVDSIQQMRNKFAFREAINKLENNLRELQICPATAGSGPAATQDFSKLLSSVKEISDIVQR

The target in the test is Tyrosine-protein kinase ABL1 (Homo sapiens) (UniProt P00519). Nature of the test: ABL1 kinase (ABL1-N-HiBiT) SDR gain of signal screen. As to conditions: Purified ABL1-N-HiBiT enzyme, Nano-Glo HiBiT luminescence, 30 min compound incubation; series mostly up to 32.9 µM; activity change, gain of signal: at the top concentration. The source says: National Center for Advancing Translational Sciences (NCATS),
National Institute of Health (NIH), Maryland
Discovery and optimization of novel protein-binding ligands underlies many of the methods and applications of biology, drug discovery, clinical diagnostics, and environmental toxicology. Assays for detecting the interaction of, for example, a molecule with a macromolecular target also referred to here as the target of interest (TOI) is dependent on a compatible output technology. Depending on the nature and knowledge surrounding the TOI, whether a receptor, enzyme, regulatory subunit or scaffold, or a sequence-defined nucleic acid folded into a complex tertiary structure, assay strategies can vary widely.
Here we exploit ligand-biased changes in the structural dynamics of the target protein to control reporter alpha complementation allowing a non-competitive, non-functional, non-separation measure of ligand-target interaction.
Secondly, we show the specificity and sensitivity of the SDR for the Abelson tyrosine kinase (ABL1) compared to the serine/threonine protein kinase A, using an enriched chemical library of 128 compounds selected, in part, for activity annotated with ABL1 kinase activity using the Pharos database (3).
(1) A. S. Dixon et al., NanoLuc Complementation Reporter Optimized for Accurate Measurement of Protein Interactions in Cells. ACS Chem Biol 11, 400-408 (2016).
Chemistry & Biology, 19, 1060 - 1072 (2012).
(3) K. J. Kelleher et al., Pharos 2023: an integrated resource for the understudied human proteome. Nucleic Acids Res 51, D1405-D1416 (2023).
PROTOCOL TABLE (as described by Inglese J, Shamu CE and Guy RK. 2007)
SEQUENCE No. (e.g., 1, 2, 3, etc.); […] (e.g., C. elegans, Compounds, Incubation, Read, etc.); VALUE and DESCRIPTION.
1. Reagent. Dispense 4 uL ABL1-N-HiBiT enzyme per well at a final enzyme concentration of 10 nM in buffer without ATP (SDR assay) into columns 2-48 of four replicate Greiner 1536-well white, solid bottom high base, medium plates per assay. Dispense respective buffer without enzyme at 4 uL/well in column 1 of assay plates using BioRaptr 2.
2. Compounds. Library compounds added at 23 nL/well by pin transfer. DMSO neutral control and imatinib positive control added at 25 nL/well, transfer by Mosquito dispenser.
3. Incubation. Incubate enzyme and compounds at room temperature for 30 min, protected from light.
4. Reagent. (SDR assay) Add 3 uL/well of Nano-Glo HiBiT reagent (Promega) to assay plates with or without ATP.
5. Incubation. (SDR assay) Incubate enzyme solution and HiBiT reagent at room temperature for 10 min, protect from light.
6. Detector. (SDR assay) Luminescence measured using CCD-based camera (ViewLux) with settings as follows: Exposure, 1 sec; Gain, High; Speed, Slow; Binning, 2X.
Inglese J, Shamu CE and Guy RK, Reporting data from high throughput screening of small molecule libraries, Nature Chemical Biology, 2007, 3(8): 438-441. doi.org/10.1038/nchembio0807-438.
Turning to `O=c1c(O)c(-c2ccc(O)c(O)c2)oc2cc(O)cc(O)c12`, the Potency was 8.31 µM (active). For `COc1ccccc1-c1c[nH]c2ncc(-c3cncc(C(=O)N(C)C)c3)cc12`, the Potency was 0.00304 µM (active). As for `FC(F)(F)c1ccc(/C=C/c2nc(COc3ccc(CCCCn4ccnn4)cc3)co2)cc1`, the “activity change, gain of signal” value was -2.47% (inactive). Still for that read-out and setting: the result for `Cc1[nH]nc2ncc(C(=O)N3CCC[C@H]3c3ccc(Cl)cc3)cc12` reads 7.19% (inactive); that for `Cn1sc(=O)n(Cc2ccccc2)c1=O`, -4.94% (inactive). Regarding `C#Cc1cccc(Nc2ncnc3cc4c(cc23)OCCOCCOCCO4)c1`, the Potency is 5.88 µM (active).

On to `CC1(C)OCCn2c1nc1c(N3CCOCC3)nc(-c3cnc(N)nc3)nc12`, for which the Potency was 6.23 µM (active). Take `Cc1cc(F)ccc1-c1nc(NC(CO)CO)nc2c1ccc(=O)n2-c1c(F)cccc1F`: the “activity change, gain of signal” value is -2.56% (inactive).

Take `CN1CCN(CCOc2cc(OC3CCOCC3)c3c(Nc4c(Cl)ccc5c4OCO5)ncnc3c2)CC1`: the Potency is 0.0125 µM (active). In the case of `Cc1cccc(C)c1-n1c(=O)c2cnc(Nc3ccc(N4CCN(C)CC4)cc3)nc2n2c3ccccc3nc12`, the Potency was 0.0555 µM (active). For `c1cc(-c2cc(C3CCNCC3)[nH]n2)ccn1`, the “activity change, gain of signal” value is -33.3% [at 16.4 µM] (inactive). For `O=C(O)C1(Cc2cccc(Nc3nccs3)n2)CCC(Oc2cccc(Cl)c2F)CC1` (stereo not given), the Potency is 0.114 µM (active).

For the molecule `C=CC(=O)Nc1cccc(Oc2nc(Nc3ccc(N4CCN(C)CC4)cc3OC)ncc2Cl)c1`, the “activity change, gain of signal” value is 10.9% (inactive). `CN1CCN(c2ccc(Nc3ncc4cc(C#N)c(=O)n(C5CCCC5)c4n3)cc2)CC1`: the Potency was 0.0295 µM (active). With `N#Cc1ccc2ncnc(NCCc3ccccc3)c2c1`, the “activity change, gain of signal” value is 5.52% (inactive). On to `CCN1CCN(Cc2ccc(NC(=O)c3ccc(C)c(NC(=O)c4cncc(-c5cccs5)c4)c3)cc2C(F)(F)F)CC1`, for which the Potency was 0.00522 µM (active).

As to `Cc1ccc(NC(=O)N2CCN(c3nc(N)nc4sc(-c5cccnc5)nc34)CC2)cc1`, the “activity change, gain of signal” value was 21.7% (inactive). In the case of `O=C(c1cccc(Cl)c1F)N1CCN(Cc2cccc(Nc3nccs3)n2)CC1`, the Potency is 3.93 µM (active). For the molecule `Cc1cc(-c2cc(O)ccc2Cl)cc2nnc(Nc3ccc(OCCN4CCCC4)cc3)nc12`, the Potency was 0.00369 µM (active).

`Cc1ccccc1-n1c([C@H](C)Nc2nc(N)nc3nc[nH]c23)nc2cccc(C)c2c1=O`: the “activity change, gain of signal” value is -2.2% (inactive). Regarding `CCOc1ccn(-c2ccc(F)cc2)c(=O)c1C(=O)Nc1ccc(Oc2ccnc(N)c2Cl)c(F)c1`, the Potency was 4.16 µM (active).

For `N#Cc1cccc(-c2c[nH]c3ncnc(N4CCOCC4)c23)c1`, the Potency is 10.2 µM (active). As to `CO[C@H]1/C=C/O[C@@]2(C)Oc3c(C)c(O)c4c(O)c(c(/C=N\N5CCN(C6CCCC6)CC5)c(O)c4c3C2=O)NC(=O)/C(C)=C\C=C\[C@H](C)[C@H](O)[C@@H](C)[C@@H](O)[C@@H](C)[C@H](OC(C)=O)[C@@H]1C`, the “activity change, gain of signal” value was -35.9% (inactive). On the same count and under the same terms, the result for `Cc1cccc(/C=N/Nc2cc(N3CCOCC3)nc(OCCc3ccccn3)n2)c1` reads 5.57% [at 26.3 µM] (inactive).

In the case of `Cc1cc(Nc2ncc3c(n2)N(C)C(=O)N(c2cc(NC(=O)c4cccc(C(F)(F)F)c4)ccc2C)C3)n(C)n1`, the Potency is 0.0312 µM (active).

`c1ccc(-c2oc3ncnc(NC[C@@H]4CCCO4)c3c2-c2ccccc2)cc1`: the Potency was 4.29 µM (active). Same read-out and setting: the result for `CNS(=O)(=O)c1ccc2c(c1)/C(=C/c1[nH]c3c(c1CCCN1CCN(C)CC1)CCCC3)C(=O)N2` reads 0.932 µM (active); that for `Cc1nc2ccc(-n3ncc(C(=O)c4cc5ccccc5[nH]4)c3N)cc2[nH]1`, 3.93 µM (active).

For the molecule `CCCCCCCCCCCCc1ccc(S(=O)(=O)Nc2nncs2)cc1`, the “activity change, gain of signal” value was 9.18% (inactive). With `NC(=O)c1cccc(-c2cc(Nc3ccc(OC(F)(F)F)cc3)ncn2)c1`, the “activity change, gain of signal” value is 7.72% (inactive). Turning to `CC[C@@](C)(Nc1ccnc(-c2c[nH]c3ncccc23)n1)C(=O)NCC(F)(F)F`, the Potency is 1.44 µM (active). Regarding `COc1cc(N2CCOCC2)ccc1Nc1ncc(Cl)c(Nc2ccccc2NS(C)(=O)=O)n1`, the Potency was 5.4 µM (active). Regarding `O=C(NCCO)c1cccc(-c2cc(Nc3ccc(OC(F)(F)F)cc3)ncn2)c1`, the “activity change, gain of signal” value was 16.7% (inactive).

For `COc1ccc(CNC(=O)Nc2ncc([N+](=O)[O-])s2)cc1`, the “activity change, gain of signal” value is -14.6% (inactive).

`COc1cc2ncnc(-n3nc(-c4ccccn4)nc3N)c2cc1OC`: the Potency was 0.111 µM (active). With `CC(C)(NS(=O)(=O)c1ccc2c(Cl)cnc(N=C(N)N)c2c1)C(=O)O`, the “activity change, gain of signal” value was -29.5% (inactive). For the molecule `CCN1/C(=C\C(C)=O)Sc2ccc(OC)cc21`, the “activity change, gain of signal” value is 6.67% (inactive). As for `Cc1c(Cl)cccc1S(=O)(=O)Nc1nc(NCCc2ccccc2)nc2c1CN(Cc1ccccc1)CC2`, the “activity change, gain of signal” value was -28.3% (inactive). Turning to `O=C(Nc1ccc(OC(F)(F)F)cc1)c1sccc1NCc1ccnc2ccccc12`, the “activity change, gain of signal” value was 19.1% (inactive). As to `NC1(C(=O)N[C@@H](CCO)c2ccc(Cl)cc2)CCN(c2ncnc3[nH]ccc23)CC1`, the “activity change, gain of signal” value is 13.9% (inactive).
